In the library only some 12% were active in any assay of this set; here they are far more common.
Sfp inh: qHTS Assay for Inhibitors of Bacillus subtilis Sfp phosphopantetheinyl transferase (PPTase). 4'-phosphopantetheinyl transferase ffp (Bacillus subtilis), Q9F4F7. Biochemical Sfp PPTase activity, qHTS. Potency, µM, inactives show largest response in the series, negative = inhibition, actives largely listed as inhibitors. 310,000 compounds, 3.5% hits. AID 1490, 2009;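 further: the enzyme is Sfp with the accession as filed and its product quenches rhodamine fluorescence; 0% = enzyme reaction without inhibitor and -100% = no enzyme wells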
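Fluorescence-quenching assay with 15 nM Sfp, 5 uM rhodamine-CoA and 12.5 uM BHQ-2-labelled ybbR peptide in pH 7.6 Hepes/MgCl2 buffer. Enzyme was pre-incubated with compound for 15 min at room temperature. Rate was taken from the 30-min fluorescence change (525/598 nm).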
JMJD2A Tudor: qHTS Assay for Inhibitors of JMJD2A-Tudor Domain; 390,000 compounds, 4.4% hits; Lysine-specific demethylase 4A (Homo sapiens), O75164; Potency, µM (doses to about 114 µM), for inactives: at the highest dose activity change, negative = inhibition, hits mostly inhibitors; AlphaScreen JMJD2A-Tudor / H3K4me3 peptide binding; further: on the % scale 0 is the no-effect control and ±100 the full control effect; nearly all actives have a fitted effect of over 50% in size
G9a block: qHTS Assay for Inhibitors of Histone Lysine Methyltransferase G9a; Potency, µM (titrated, usually from 102 µM), without a hit: top-dose activity, negative = inhibition, actives largely listed as inhibitors; G9a H3K9 monomethylation, AlphaScreen, 2 h; 350,000 compounds, 8.8% hits; further: on the % scale 0 is the no-effect control and ±100 the full control effect; nearly all actives have a fitted effect of over 75% in size
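G9a (20 nM) was preincubated 15 min with compound, then reacted 2 h at room temperature with 500 nM biotin-H3K9 peptide and 20 µM SAM. Monomethyl-H3K9 detected by AlphaScreen using anti-H3K9me1 antibody.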
HP1b binding inh: HTS for Inhibitors of HP1-beta Chromodomain Interactions with Methylated Histone Tails. 390,000 compounds, 0.56% hits. AID 540317, 2011. Potency, µM (doses to about 114 µM), for inactives: at the top dose activity change, negative = inhibition, actives largely listed as inhibitors. AlphaScreen HP1-beta / biotin-H3K9me3 peptide binding. Chromobox protein homolog 1 (Homo sapiens), P83916; further: nearly all actives have a fitted effect of over 70% in size
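Compound inhibition of the preformed complex between 50 nM HP1-beta and 50 nM biotinylated H3K9me3 peptide was read by AlphaScreen. Buffer was PBS pH 7.4 with 0.01% Tween-20. Incubations ran 30 min at room temperature, with 10 ug/mL donor/acceptor beads.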
L3MBTL1 inh: qHTS Assay for the Inhibitors of L3MBTL1 | AlphaScreen L3MBTL1–H3K9me1 peptide binding | Potency, µM (titrated, usually from 57.1 µM), for inactives: at the top dose activity, negative = inhibition, hits mostly inhibitors | 230,000 compounds, 0.66% hits; further: on the % scale 0 is the no-effect control and ±100 the full control effect; nearly all actives have a fitted effect of over 60% in size
Target sequence (Q9Y468 whole entry, looked up): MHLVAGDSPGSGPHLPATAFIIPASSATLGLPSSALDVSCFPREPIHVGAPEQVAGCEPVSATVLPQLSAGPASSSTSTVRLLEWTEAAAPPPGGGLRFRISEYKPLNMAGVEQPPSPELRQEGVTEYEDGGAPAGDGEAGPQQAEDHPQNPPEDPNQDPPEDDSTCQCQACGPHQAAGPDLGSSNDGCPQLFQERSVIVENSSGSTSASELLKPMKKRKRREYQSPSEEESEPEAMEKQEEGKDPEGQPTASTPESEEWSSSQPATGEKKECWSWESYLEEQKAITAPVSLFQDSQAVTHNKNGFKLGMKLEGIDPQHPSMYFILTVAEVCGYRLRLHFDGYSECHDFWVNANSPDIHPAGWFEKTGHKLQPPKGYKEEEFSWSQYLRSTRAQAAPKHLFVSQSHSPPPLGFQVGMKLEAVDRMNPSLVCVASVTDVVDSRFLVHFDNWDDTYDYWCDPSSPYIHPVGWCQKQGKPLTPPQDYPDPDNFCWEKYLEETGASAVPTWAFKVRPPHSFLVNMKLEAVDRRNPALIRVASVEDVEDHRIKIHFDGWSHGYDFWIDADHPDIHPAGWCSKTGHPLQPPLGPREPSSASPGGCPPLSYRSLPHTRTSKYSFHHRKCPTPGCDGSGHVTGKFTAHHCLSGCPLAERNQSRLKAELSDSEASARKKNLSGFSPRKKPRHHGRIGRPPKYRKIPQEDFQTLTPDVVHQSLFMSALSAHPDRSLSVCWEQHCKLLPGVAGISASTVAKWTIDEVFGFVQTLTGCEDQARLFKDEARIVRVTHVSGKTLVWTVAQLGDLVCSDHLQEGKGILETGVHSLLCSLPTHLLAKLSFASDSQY
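First, the protein-peptide complex forms for 30 min at room temperature (L3MBTL1 50 nM, biotinylated H3K9me1 peptide 75 nM). Next, compounds are pin-transferred and incubated 30 min. Finally, AlphaScreen beads are added and read after 30 min.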
BAZ2B inh: qHTS Assay for Inhibitors of BAZ2B. Bromodomain adjacent to zinc finger domain protein 2B (Homo sapiens), Q9UIF8. AlphaScreen BAZ2B-H3K14Ac peptide displacement. Potency, µM (titrated, usually from 114 µM), for the others: at the top dose activity change, negative = inhibition, most hits filed as inhibitors. 360,000 compounds, 4.4% hits. AID 504333, 2011; further: on the % scale 0 is the no-effect control and ±100 the full control effect; nearly all actives have a fitted effect of over 60% in size
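Inhibition is scored as reduced AlphaScreen emission. The BAZ2B/b-H3(5-23)K14Ac complex (50 nM each) in PBS pH 7.4, 0.01% Tween-20 meets compound (up to 110 uM) for 30 min at RT before bead addition.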
* marks the source's active call; other numbers are inactive results; ? = inconclusive; · = not tested or not shown; ! = repeats disagree; [ ] = another dose, or the depositor's remark. The call rests on the fitted dose curve; in most records, active means well fitted curve in the direction sought with a large enough effect; inconclusive means small, poorly fitted or top-dose-only effect, or another doubt; inactive means no such curve, though single readings can be large; an effect the other way counts as inactive or inconclusive. Potency means the concentration at half of the fitted maximal effect.

SMILES	Sfp inh	JMJD2A Tudor	G9a block	HP1b binding inh	L3MBTL1 inh	BAZ2B inh
COC(=O)CCC(=O)N(CCN(C(=O)CCC(=O)OC)c1ccccc1)c1ccccc1	7.0%	-18.8%	-7.1%	-2.2%	·	·
CCc1c(C)[nH]c2ccc(OC)cc2c1=S	10µM*	-17.3%[11.4 µM]	4.47µM*	?	-11.8%	?
COc1ccc(C2C(O)C(c3c[nH]c4ccccc34)=NN2C(=O)CCl)cc1 (stereo not given)	-2.3%	-27.4%	?	10.5%	·	-31.8%
CC1C/C(=N/Nc2ccc([N+](=O)[O-])cc2[N+](=O)[O-])CC(C)(C)C1 (stereo not given)	-10.1%	5.62µM*	10µM*	8.91µM*	?	10µM*
CCOc1cccc2cc(C(=O)NCc3ccccc3)c(=N)oc12	-2.1%	1.0%	-3.2%	54.4%	·	0.2%
O=C(NC(=S)N1CCN(C(c2ccccc2)c2ccccc2)CC1)c1ccc(S(=O)(=O)N2CCOCC2)cc1	20.1%	-25.0%	-3.6%[59 µM]	13.5%	-11.5%	-37.7%
Cc1ccc2c(c1)-c1c(cnn1CC(=O)N(Cc1ccco1)C1CCCCC1)CO2	-12.2%	?	-18.2%[59 µM]	-7.7%	-11.5%	-38.9%
CC(C)CN(C(=O)COC(=O)c1ccccc1SCC(=O)N1CCCC1)C1CCS(=O)(=O)C1 (stereo not given)	·	-6.8%	·	14.0%	·	·
O=C(c1nc(-c2ccccc2)n(-c2ccccc2)n1)N1CCN(S(=O)(=O)c2ccccc2)CC1	-6.4%	70.8µM*	?	-14.6%	·	?
Cc1cc(F)ccc1S(=O)(=O)Nc1ccc(O)c(Sc2ncn[nH]2)c1	?	-28.8%	39.8µM*	-6.2%	·	-1.5%
CCN1CCC2(CC1)N=C(c1ccc(F)cc1)C(=S)N2	22.4µM*	-11.7%	11.2µM*	43.2%	·	-4.0%
COc1ccc(-c2ccc(N(C)C)cc2)cc1C1C2C=CCC(C)C2C(=O)N1Cc1ccccc1 (stereo not given)	10.5%	7.08µM*	·	-24.3%	·	·
COC(=O)c1ccc(C2NC(=O)c3c(sc(C)c3C)N2)cc1 (stereo not given)	15.8µM*	-18.5%	5.62µM*	10.6%	3.8%	0.1%
O=C(N/N=C/C(Br)=C/c1ccccc1)c1cccs1	56.2µM*	-6.2%	·	17.4%	-5.5%	-1.2%
COc1cc(CNCc2cc(OC)ccc2OC)cc(OC)c1	-5.4%	28.2µM*	25.1µM*	?	-9.1%	?
Cc1ccnc(NC(=O)C2CC(=O)N(c3ccc4c(c3)OCCO4)C2)c1 (stereo not given)	6.6%	-14.1%	18.8%	13.9%	·	79.4µM*
N#Cc1cc2c([nH]c1=S)CCCC2	11.2µM*	3.55µM*	1.41µM*	-27.9%	4.2%	31.6µM*
C/C(=N\NC(=O)c1ccc(NS(=O)(=O)c2cccs2)cc1)c1ccc2c(c1)OCO2	16.0%	-0.3%	-2.8%	24.9%	-3.6%	?
COc1cccc(NC(=O)CSc2ccc(-c3ccco3)nn2)c1	50.1µM*	-26.5%	-25.7%	13.1%	·	?
CCN1CCN(c2cc(C)c3cc(NC(=S)N4CCN(c5ccccc5)CC4)ccc3n2)CC1	14.3%	-17.3%	-41.5%[59 µM]	7.4%	·	?
CC(C)CCOc1ccc(C(=O)NCC(c2ccco2)N(C)C)cc1 (stereo not given)	3.4%	-27.7%	50.1µM*	-8.3%	·	-4.2%
CCOc1ccc(C)cc1S(=O)(=O)n1cnc2ccccc21	2.4%	7.8%	35.6%[59 µM]	33.9%	-7.5%	-16.9%
O=C(N/N=C/c1ccc(C(F)(F)F)cc1)c1ccc(O)cc1	6.9%	-7.8%	10.4%	32.7%	1.4%	-7.0%
CCN1CCN(c2ccc(S(=O)(=O)N3CCCCC3)cc2NC(=O)/C=C/c2cccc(OC)c2OC)CC1	-9.6%	?	·	-21.5%	·	?
COc1ccc(C(=O)c2sc(Nc3cc(Cl)ccc3C)nc2N)cc1OC	·	22.4µM*	-48.1%[59 µM]	-20.7%	·	?
SMILES	Sfp inh	JMJD2A Tudor	G9a block	HP1b binding inh	L3MBTL1 inh	BAZ2B inh
CCn1c(C(=O)N2CCC(C(=O)NCCCSC3CCCCC3)CC2)cc2sccc21	9.0%	?	39.8µM*	3.0%	·	?
COc1ccccc1-n1cc(-c2ccc(C)cc2)[nH]c1=S	-6.4%	?	?	-22.4%	·	?
COCCNc1ncnc2ccc(-c3ccccc3C)cc12	79.4µM*	·	6.3%[0.501 µM]	·	·	·
O=C1NN(C(=O)Nc2ccc(Br)cc2)C(c2ccccc2)C1c1ccccc1 (stereo not given)	8.3%	·	·	·	·	·
CCn1nc(C(=O)N2CCN(Cc3nc4ccccc4s3)CC2)c2ccccc2c1=O	·	-9.8%	10.2%[2.33 µM]	53.0%	42.1%	7.7%
CCN(c1ccc(NC(=O)COC(=O)CCc2cc(OC)c(OC)c(OC)c2)cc1)C(C)C	16.8%	?	25.1µM*	?	-20.4%	-38.0%
Cc1cnn(Cc2cccnc2)c1N	24.7%	-7.9%	·	0.3%	·	-11.1%
O=C1c2sc3nc4ccccc4n3c2C(=O)N1c1ccccc1Cl	39.8µM*	-25.5%	1.41µM*	?	·	?
O=C(CSc1n[nH]c(-c2ccccc2)n1)NC(=O)NCc1ccco1	-8.3%	-35.0%	50.1µM*	9.3%	?	?
O=C(Cc1ccc(-c2ccccc2)cc1)NCCS(=O)(=O)N1CCN(c2cccc(Cl)c2)CC1	·	-5.1%	0.1%[59 µM]	19.7%[57 µM]	·	-0.5%
Nc1cc(Cl)ccc1N1CCOCC1	2.3%	-26.7%	-3.7%[2.33 µM]	19.5%	·	-35.0%
Cc1cccc(-n2nc(C)c3c2NC2=C(C(=O)CCC2)C3c2ccccn2)c1 (stereo not given)	1.9%	?	35.5µM*	5.4%	·	-26.8%
CCN(CC)CCCOC(=O)C1(c2ccccc2)CCCC1	-18.2%	0.8%	-50.3%[59 µM]	12.9%	·	-19.4%
CCOC(=O)C1CCCN(CCC(=O)Nc2ccccc2)C1 (stereo not given)	21.6%	5.4%	?	48.0%	·	-4.7%
O=[N+]([O-])c1cc(S(=O)(=O)N2CCOCC2)ccc1NS(=O)(=O)c1ccccc1	·	-10.3%	·	30.6%	2.2%	·
CCN(CC)C(=O)Cn1cc(S(=O)(=O)CC(=O)Nc2ccc(C(N)=O)cc2)c2ccccc21	5.1%	-19.9%	44.7µM*	37.3%	·	-23.0%
